The results in this text go back to PubChem BioAssay (NCI).

About 83,000 compounds went through this panel and 20% of them were active in at least one assay; those are over-represented in the sample as a whole.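 Negative percent growth values reflect cell death: -40 means 40% of the cells present at the start died, and -100 means all died.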 Values without a mark were called inactive. Calls of active or inactive are those of the source. How the source made its calls: active means growth percent below 10; inactive means the rest.

The test system of the experiment is HL-60(TB) leukemia. The experiment is described as follows: NCI-60 one-dose screen, 48 h (100 = growth as untreated, 0 = no growth, -100 = all killed). Particulars: 10 µM unless noted.
As to `CN(C)CC1CCC(CN(C)C)C1=O` (stereo not given), the growth was 84.2%.

With `O=C(N1CCC(CN=c2cc3n(-c4ccc(Cl)cc4)c4ccccc4nc-3cc2Nc2ccc(Cl)cc2)CC1)N1CC1`, the growth was -73.3% (active).

In the case of `C#CCC1(c2ccc(F)c(F)c2)NS(=O)(=O)c2ccccc21` (stereo not given), the growth is 89.2%.

On to `CCCCN(CCCC)CCCCCCCCC(O)c1cc2ccccc2c2ccccc12` (stereo not given), for which the growth was 28.5%.

Turning to `CC(C)(C)OC(=O)N1CCc2c(sc3ncnc(N/N=C/c4cccc5ccccc45)c23)C1`, the growth is 11.5%.

Take `Clc1ccc2c(NCCCNC3CCCCC3)ccnc2c1`: the growth is 96.1%.

Regarding `COc1cc(-c2nc(C(=O)NCC(=O)NO)nn2-c2ccc(Cl)cc2)cc(OC)c1OC`, the growth was 97.4%.

For the molecule `COc1cc(/C=C/C(=O)c2ccc(-n3cc(CN4CCN(c5cc6c(cc5F)c(=O)c(C(=O)O)cn6C5CC5)CC4)nn3)cc2)ccc1O`, the growth was 90.3%.

As to `O=C(NO)c1ccc(CNc2cccc3nc(C4CC4)n(-c4ccccc4)c(=O)c23)cc1`, the growth was 7.45% (active).

Turning to `CN1CCN(CCNC(=O)c2cccc(CN3c4cccc5c4C(=Cc4cccnc43)N(C)C5=O)c2)CC1`, the growth is -6.25% (active).

Take `COc1cc2c(=O)[nH]c3cc([N+](=O)[O-])ccc3c2cc1[N+](=O)[O-]`: the growth was 71.1%.

Regarding `O=C(CCl)Oc1ccc([N+](=O)[O-])cc1`, the growth was 107%.

Take `COc1ccc(C(=O)/C=C/c2cc(C(=O)c3cc(OC)c(OC)c(OC)c3)ccc2OC)cc1`: the growth was 75.3%.

For the molecule `CC(C)CCN(CCC(C)C)CC(=O)Nc1ccc(S(=O)(=O)c2ccc(NC(=O)CN(CCC(C)C)CCC(C)C)cc2)cc1`, the growth was 19.1%.

On to `CC1=NN(c2cccc(Cl)c2)C(=O)/C1=C\c1cn(-c2nc(N3CCOCC3)nc(N3CCOCC3)n2)c2ccccc12`, for which the growth is 99.1%.

For `N#Cc1c(-c2ccccc2)cc(-c2ccccc2)n(CCCCC(=O)NO)c1=O`, the growth is 11%.

Turning to `CCc1ccc(OC(=O)CCl)cc1`, the growth was 102%.

As for `O=C(Nc1ccc(F)cc1)ON=C1CCCCC1`, the growth was 86.8% [100 µM].

On to `COc1ccc(/C=C2\CN(C(=O)CCN3CCC(=NO)CC3)C/C(=C\c3ccc(OC)cc3)C2=O)cc1`, for which the growth is -14.4% (active).

As to `CNS(=O)(=O)c1ccc(Cl)c(Cl)c1`, the growth is 137%.

In the case of `C1Cc2onc(-c3noc4c3CCC4)c2C1`, the growth was 103%.

Regarding `CCOC(=O)c1c(-c2cc(OC)c(OC)c(OC)c2)csc1N`, the growth is 96.3%.

On to `O=[N+]([O-])c1ccccc1Sc1ccccc1[N+](=O)[O-]`, for which the growth was 111%.

Take `COc1cc(O)c2c(=O)c3c(CC=C(C)C)cc(OC)c(O)c3oc2c1`: the growth is -15.9% (active).

In the case of `CN1CCN(CCCN2c3ccccc3Sc3ccc(C(F)(F)F)cc32)CC1`, the growth is 83.8%.

`CCOC(=O)Nc1ccc2c(c1)/C(=N\NC(=S)NC)c1ccccc1-2`: the growth was 103%.

Regarding `Oc1cc2ccccc2c(-c2c(O)c(O)cc3ccccc23)c1O`, the growth is 19.8%.

For `CCN(CC)CCCNC(=O)c1c2c(n3ccccc13)C(=O)c1ncccc1C2=O`, the growth is -33.8% (active).

For the molecule `N#Cc1nnn(-c2ccc(S(N)(=O)=O)cc2)c1NC(=O)CCl`, the growth was 77.5%.

Turning to `CN(C)CCCNc1nc(-c2cccc(C(Cl)(Cl)Cl)c2)nc(C(Cl)(Cl)Cl)n1`, the growth is 105%.

Regarding `O=C(O)[C@@H]1[C@H]2C[C@H]3c4[nH]c5ccccc5c4CCN3C[C@@H]2CC[C@@H]1O`, the growth is 128%.

In the case of `CCc1ccccc1-n1c(N)c(C#N)c(-c2ccc(Cl)cc2)c(C#N)c1=O`, the growth is 117%.

With `O=S(=O)(O)c1cccnc1`, the growth is 61.8%.

Consider `O=C1CN(c2ccccc2)C(=O)C1C(=O)Nc1ccc(Cl)c(Cl)c1` (stereo not given), for which the growth was 7.75% [100 µM] (active).

As for `Cc1ccc(C(=O)Nc2cccc(F)c2)cc1NC(=O)C1(c2ncnc3[nH]ccc23)CC1`, the growth is 64.7%.

Turning to `COc1cc2cc(NCc3ccc(Cl)cc3)nc(C)c2cc1OC`, the growth is 31.3%.

Turning to `O=C1c2cccnc2-c2ncccc21`, the growth is 95.4% [100 µM].

Regarding `CN(C)CCOc1nc2c3cccnc3cc(-c3cccc(Cl)c3)c2c2ncccc12`, the growth was -20.4% (active).

As to `COc1ccc2c(c1)NC(=O)CN2c1nc(C)nc2ccccc12`, the growth is -6.18% (active).

In the case of `COc1cc(/C=C\c2cc(OC)c(OC)c(OC)c2)cc(NS(=O)(=O)c2ccc(Cl)cc2)c1OC`, the growth is -31% (active).
